What all share (test): NCI-60 one-dose screen, 48 h (100 = growth as untreated, 0 = no growth, -100 = all killed)
Conditions in all cases: 10 µM unless noted

The subject of assay [1] is NCI-H23 lung.
In assay [2] the test system is NCI-H322M lung.
For assay [3], the system named is HOP-62 NSCLC.
The subject of assay [4] is NCI-H460 lung.
Assay [5] concerns HOP-92 NSCLC.
The subject of assay [6] is NCI-H522 lung.
The subject of assay [7] is A549/ATCC NSCLC.
In assay [8] the test system is 786-0 renal.
Assay [9] has as its system DU-145 prostate.
The test system of assay [10] is K-562 leukemia.
In assay [11] the test system is MALME-3M melanoma.
Assay [12] concerns MDA-MB-231 breast.
The test system of assay [13] is RXF 393 renal.
For assay [14], the system named is SF-268 CNS.
In assay [15] the test system is SF-295 CNS.
Assay [16] has as its system SF-539 CNS.
Assay [17] relates to UACC-257 melanoma.
For assay [18], the system named is M14 melanoma.
The subject of assay [19] is COLO 205 colon.

SMILES strings stand for the structures. The panel holds about 83,000 compounds, 20% with a hit somewhere; the sample as a whole holds those more often.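 Negative percent growth values reflect cell death: -40 means 40% of the cells present at the start died, and -100 means all died.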 Unmarked numbers belong to inactive results. Activity calls are given as the source filed them. The calls were made as follows: active = growth percent below 10; inactive = the rest.

Turning to `O=C(NCCNc1cc(-c2cn(-c3ccccc3)nc2-c2cccc(O)c2)ccn1)Nc1ccccc1`, the growth is 69.4% in assay [1]; 95.3% in assay [2]; 63.7% in assay [3]; 86.2% in assay [4]; 54.5% in assay [5]; 70.8% in assay [6]. Also, the growth in [7] was 52.5%; in assay [8], 71.4%; in assay [9], 92.8%; in [10] it was 35.4%; in [11] it was 92.3%; in assay [12], 57.1%. Moreover, the growth in [13] was 89.5%; in [14], 81.3%; in assay [15] it was 75.8%; in assay [16], 89.5%; in assay [17], 58.7%; in assay [18], 72.2%.

Take `CN1C(=O)N(C)C2C1NN=c1s/c(=C\c3ccccc3)c(=O)n12` (centres undefined): the growth in assay [1] was 64.1%; in [2] it was 59%; in assay [3], 46.9%; in assay [4], 17.5%; in assay [5] it was 73.9%; in assay [6] it was 12.5%. For the same compound, the growth in [7] is 39.9%; in assay [8], 30.5%; in assay [19], 11.9%; in assay [9], 55%; in [10], 20.3%; in assay [11], 51.3%. Further, the growth was 68.9% in assay [12]; 54.7% in assay [13]; 57.8% in assay [14]; 34% in assay [15]; 45.1% in assay [16]; 54% in assay [17]. Also, the growth in [18] is 31%.

Regarding `O=C(N/N=C/c1ccncc1)c1ccc(C(F)(F)F)nc1Nc1cccc(C(F)(F)F)c1`, the growth in assay [1] was 21.4%; in assay [2], 8.36% (active); in assay [3] it was 13.3%; in assay [4] it was 14.3%; in [5] it was 3.81% (active); in assay [6] it was -9.51% (active). Further, the growth in assay [7] is 16.1%; in assay [8], -27.9% (active); in assay [19], -3.93% (active); in [9] it was 40.6%; in [10], 13.9%; in assay [11], 4.45% (active). Further, the growth in [12] was 21.1%; in assay [13], -8.63% (active); in assay [14], 23.4%; in assay [15], -24.1% (active); in [16], 26.1%; in [17] it was 21.9%. Also, the growth in [18] is 25.4%.

Regarding `COc1ccc(-c2nc(SC(C)C)nc(NNC(N)=S)c2C#N)cc1`, the growth in [1] is 69.7%; in assay [2], 91.3%; in assay [3] it was 63.7%; in [4], 22.4%; in assay [5], 41.2%; in [6], 12.8%. Moreover, the growth in assay [7] was 49.2%; in assay [8], 85%; in assay [19], 99.9%; in assay [9], 77.7%; in [10] it was 16.9%; in assay [11], 51.7%. Besides, the growth in [12] was 43.3%; in assay [13] it was 63.7%; in assay [14], 62.5%; in [15] it was 55.2%; in assay [16], 50.1%; in [17], 82.7%. Moreover, in assay [18], the growth was 53.8%.

For `C=CCSc1nc2ccccc2cc1/C=N/O`, the growth in assay [1] is 81.9%; in [2], 81.4%; in assay [3] it was 77.1%; in [4], 90.4%; in assay [5], 58.2%; in assay [6] it was 76.4%. Further, the growth in assay [7] was 92.5%; in [8], 100%; in assay [19], 94.1%; in assay [9], 110%; in assay [10] it was 92.3%; in assay [11], 129%. Moreover, the growth was 97.6% in [12]; 68.8% in [13]; 90.8% in [14]; 94.7% in assay [15]; 104% in [16]; 87.6% in [17]. Further, the growth in assay [18] was 91%.

Regarding `C=CCn1c(C)nc2cc(Nc3nc(N4CCCC4)nc4ccccc34)ccc21`, the growth in [1] is 88.6%; in assay [2] it was 113%; in [3], 90.6%; in assay [4], 81.2%; in [5] it was 81.3%; in [6] it was 127%. Also, the growth in assay [7] is 74.6%; in [8], 75.9%; in assay [19] it was 92.6%; in [9] it was 73.8%; in assay [10], 1.94% (active); in [11], 122%. Also, the growth is 42% in assay [12]; 52.4% in [13]; 86.9% in [14]; 83.7% in [15]; 90.1% in assay [16]; 115% in assay [17]. Further, the growth in assay [18] is 89.7%.

As to `O=c1cc(C2NNC(=S)N2)c2ccc3ccccc3c2o1` (centres undefined), the growth was 91.6% in [1]; 101% in assay [2]; 95.1% in assay [3]; 98.6% in assay [4]; 103% in [5]; 87.1% in assay [6]. The growth in [7] was 108%; in [8] it was 100%; in assay [19] it was 104%; in assay [9], 109%; in [10], 90.5%; in [11], 104%. Further, the growth is 96.3% in assay [12]; 87.4% in assay [13]; 102% in [14]; 100% in [15]; 94.1% in [16]; 116% in [17]. In assay [18], the growth is 102%.

In the case of `Cc1cc[c-]cc1.Fc1c[c-]c(-c2ccccn2)c(F)c1.[Pt+2].c1ccc(P(C[PH+](c2ccccc2)c2ccccc2)c2ccccc2)cc1`, the growth in [1] was 7.43% (active); in assay [2] it was 19.2%; in [3], 2.59% (active); in [4], 3.67% (active); in [5] it was -16.3% (active); in assay [6], 8.51% (active). The growth in assay [7] is 8.52% (active); in assay [8], 23.1%; in [19], -41.2% (active); in assay [9], 17.5%; in [10] it was 8.02% (active); in [11] it was -15.8% (active). Besides, the growth is -9.05% (active) in assay [12]; 23.1% in assay [13]; 9.02% (active) in [14]; 6.93% (active) in [15]; 21.5% in assay [16]; -12.1% (active) in assay [17]. In addition, the growth in [18] is 22%.

`O=c1c2c3c(sc2nc(N/N=C/c2ccc(Br)cc2)n1Cc1ccccc1)CCCC3`: the growth is 68.2% in assay [1]; 71.4% in [2]; 65.6% in assay [3]; 69.4% in [4]; 57.8% in [5]; 74.8% in assay [7]. Also, the growth in assay [8] was 56.7%; in assay [19], 75.4%; in [9] it was 81.6%; in assay [10], 79.9%; in assay [11], 91.6%; in [12] it was 50.2%. For the same compound, the growth in assay [13] is 73.2%; in assay [14] it was 68.4%; in assay [15] it was 34.3%; in [16] it was 50%; in assay [17] it was 78.9%; in assay [18] it was 75.8%.

For the compound `NS(=O)(=O)c1cnccc1Oc1cccc2cccnc12`, the growth in assay [1] is 90.9%; in assay [2], 99.6%; in assay [3], 86.8%; in assay [4], 108%; in assay [5], 78.4%; in assay [6], 95.7%. The growth is 94.6% in [7]; 97.7% in assay [8]; 103% in [19]; 108% in assay [9]; 82.4% in [10]; 96% in assay [11]. Further, the growth in assay [12] is 102%; in [13], 104%; in [14] it was 101%; in [15], 120%; in assay [16] it was 88.3%; in [17], 114%. Besides, the growth in assay [18] is 98.8%.

For the compound `CC(C)(C)C(CCc1ccc(Cl)cc1)N1CCN(C2CCCCC2)CC1` (centres undefined), the growth in assay [1] was 47.5%; in [2], 82.8%; in assay [3], 47.5%; in [5], 45.3%; in [6] it was 41%; in assay [7], 24.9%. Besides, the growth was 42.4% in [8]; 33.7% in assay [19]; 25.3% in [9]; 9.18% (active) in [10]; 83.4% in assay [11]; 12.3% in assay [12]. The growth in assay [13] is 83.2%; in [14], 43.8%; in assay [15] it was 72.6%; in assay [16], 81.2%; in [17] it was 51.4%; in assay [18], 31.9%.

As to `NC(=S)N/N=C/Cc1ccccc1`, the growth is 99.6% in assay [1]; 105% in assay [2]; 104% in assay [3]; 109% in [5]; 100% in assay [6]; 90.6% in assay [7]. For the same compound, the growth in assay [8] is 106%; in [19], 97.2%; in [9] it was 110%; in assay [10], 88.4%; in assay [11], 119%; in assay [12], 101%. The growth in assay [13] was 103%; in assay [14], 105%; in assay [15], 97.7%; in assay [16], 109%; in [17], 59.7%; in assay [18], 104%.
